Laboratory results as given in PubChem BioAssay (NCATS).
“And” between values parts separate entries of the source, which are not always exact repeats. Equal entries are not always repeated. Results filed as inconclusive are left out. The source made the active and inactive calls. Calls follow the shape of the dose curve; as a rule, active = well fitted curve in the direction sought with a large enough effect; inconclusive = small, poorly fitted or top-dose-only effect, or another doubt; inactive = no such curve, though single readings can be large; an effect the other way counts as inactive or inconclusive.

How the values were obtained:
[1] = qHTS of pediatric cancer cell lines to identify multiple opportunities for drug repurposing: Primary screen for TC32 cells (AID 1347089); also: nearly all actives have a fitted effect of over 60% in size
Outline: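 TC32 cells, 500-1,000/well in growth medium, compound-treated 48 h at 37 °C; viability from CellTiter-Glo luminescence. Primary screen: MIPE 11-point (0.78 nM–46 µM final), NPC 8-point (0.59 nM–46 µM final); confirmatory at 11-point dilutions.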

[2] = qHTS of pediatric cancer cell lines to identify multiple opportunities for drug repurposing: Primary screen for DAOY cells (AID 1347090); also: nearly all actives have a fitted effect of over 55% in size
Outline: (§1)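 Viability measured as metabolically active cells via CellTiter-Glo luminescence following 48 hours of compound exposure, 11-point dilutions in confirmatory testing. 500-1,000 cells/well plated 5 hours before dosing; controls were DMSO and 2.3 µM bortezomib.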

[3] = qHTS of pediatric cancer cell lines to identify multiple opportunities for drug repurposing: Primary screen for SK-N-MC cells (AID 1347093)
Outline: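 Metabolically active cells were quantified by ATP-dependent luminescence (CellTiter-Glo, 15 min at room temperature) following 48 h treatment. Cells had been plated at 500-1,000 per well and settled for 5 h beforehand.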

[4] = qHTS of pediatric cancer cell lines to identify multiple opportunities for drug repurposing: Primary screen for BT-37 cells (AID 1347094)
Outline: (§2)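 Readout: CellTiter-Glo luminescence, 48 h treatment. Controls DMSO (neutral) and bortezomib 2.3 µM final (positive). Potency and efficacy taken from primary-screen concentration-response curves.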

[5] = qHTS of pediatric cancer cell lines to identify multiple opportunities for drug repurposing: Primary screen for NB-EBc1 cells (AID 1347095)
Outline: as §2

[6] = qHTS of pediatric cancer cell lines to identify multiple opportunities for drug repurposing: Primary screen for A673 cells (AID 1347092); also: nearly all actives have a fitted effect of over 45% in size
Outline: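 A673 cells (500-1,000 cells/well) were treated 48 hours at 37 degrees C with compounds at 11-point (0.78 nM to 46 µM) or 8-point (0.59 nM to 46 µM) dilutions. Viability read by CellTiter-Glo luminescence; concentration-response curves fitted.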

[7] = qHTS of pediatric cancer cell lines to identify multiple opportunities for drug repurposing: Primary screen for SJ-GBM2 cells (AID 1347091)
Outline: as §1

Measured: Potency
Potency is read from the fitted curve at half-maximal effect.

Cc1cnc(Nc2ccc(OCCN3CCCC3)cc2)nc1Nc1cccc(S(=O)(=O)NC(C)(C)C)c1
active: [3] 18.7 µM
inactive: [1] | [2] | [4] | [5]

Cc1csc(NC(=O)c2sc3nc4c(c(C(F)(F)F)c3c2N)CCC4)n1
active: [2] 23.5 µM | [6] 1.18 µM | [4] 8.63 µM
inactive: [1] | [3] | [5]

Cn1cc(-c2ccc3nnc(C(F)(F)c4ccc5ncccc5c4)n3n2)cn1
inactive: [1] | [2] | [3]

COc1nc(-c2ccc3c(c2)OCO3)n(-c2ccc(NC(=O)CSc3ccccc3)cc2)n1
not listed: [6]
inactive: all other assays above

O=C1[C@H](Cc2ccc(O)cc2)N2C(=O)CCN(C(=O)NCc3ccccc3)[C@H]2CN1Cc1cccc2ccccc12
active: [1] 11.7 µM | [2] 14.8 µM | [7] 10.5 µM | [3] 1.18 µM | [4] 4.85 µM | [5] 14.8 µM

COc1ccccc1-c1cccc(-c2c(O)c3cc(C#N)c(Cl)cc3[nH]c2=O)c1
inactive: [1] | [2] | [6]
active: [3] 34 µM | [5] 7.62 µM

Cc1cc(C=c2sc3nc4ccccc4n3c2=O)c(C)n1-c1ccccc1
not listed: [4] | [6]
inactive: all other assays above

Cc1cc(SCc2sc(-c3ccc(C(F)(F)F)cc3)nc2C)ccc1OCC(=O)O
active: [3] 18.7 µM
inactive: [1] | [2] | [4] | [5]

OC[C@H](Cc1ccccc1)Nc1nc(Oc2ccc3c(c2)CCC3)nc2c1ncn2Cc1ccc(-c2ccccc2)cc1
active: [2] 11.8 µM | [3] 1.87 µM
inactive: [1]

C[C@]12CC[C@H](O)CC1=CC[C@@H]1[C@H]2CC[C@]2(C)C(c3cccnc3)=CC[C@H]12
not listed: [5] | [7]
inactive: all other assays above

CNC(=O)c1ccc(N2C(=S)N(c3ccc(C#N)c(C(F)(F)F)c3)C(=O)C2(C)C)cc1F
not listed: [7]
inactive: all other assays above

CCN(CC)CCCC(C)Nc1nc(C)cc(Nc2ccc3nc(C)cc(N)c3c2)n1 (stereo not drawn)
not listed: [6]
inactive: all other assays above

Cc1c(CN2CCN(C(=O)C(C)C)CC2)sc2c(N3CCOCC3)nc(-c3cnc(N)nc3)nc12
active: [1] 0.466 µM | [2] 0.469 µM | [7] 0.132 µM | [3] 0.0235 µM | [4] 0.485 µM | [5] 0.118 µM

CCCS(=O)(=O)Nc1ccc(F)c(C(=O)c2c[nH]c3ncc(-c4ccc(Cl)cc4)cc23)c1F
active: [2] 18.7 µM | [3] 10.5 µM
inactive: [1]

CCCS(=O)(=O)Nc1ccc(F)c(C(=O)c2c[nH]c3ncc(Cl)cc23)c1F
active: [7] 10.5 µM | [6] 18.7 µM | [3] 4.18 µM
inactive: [1]

CC[C@@H](C)[C@H](NC(=O)[C@H](CC1CCCCC1)NC(=O)c1ccno1)C(=O)N1CCC2(CCc3ccccc32)CC1
active: [3] 8.33 µM
inactive: [1] | [2]

Cc1cc([C@@H](C)Nc2ccccc2C(=O)O)c2nc(N3CCOCC3)cc(=O)n2c1
active: [1] 12 µM | [2] 0.679 µM | [7] 13.6 µM | [3] 0.191 µM | [4] 55.9 µM | [5] 24.1 µM

CS(=O)(=O)Oc1ccc2c(NC(N)=O)c(C(=O)c3ccc(Cl)cc3Cl)oc2c1
active: [2] 14.8 µM | [7] 3.32 µM | [3] 1.48 µM | [4] 3.43 µM | [5] 4.18 µM
inactive: [1]

CCC(=O)N[C@H]1CC[C@H](C(=O)N(C)c2ccc(-c3nc4ccccc4o3)cc2)C1
active: [2] 5.9 µM | [3] 0.833 µM
inactive: [1] | [5]

Nc1nc2[nH]cc(CCc3ccc(C(=O)N[C@@H](CCC(=O)O)C(=O)O)cc3)c2c(=O)[nH]1
inactive: [2] | [4]
active: [1] 4.66 µM | [3] 0.132 µM | [5] 1.48 µM

COc1ccc2nc(S(=O)Cc3ncc(C)c(OC)c3C)[nH]c2c1 (stereo not drawn)
not listed: [3] | [6]
inactive: all other assays above

CC(C=CC1=C(C)CCCC1(C)C)=CC=CC(C)=CC(=O)O
active: [2] 7.43 µM | [3] 8.33 µM and 1.48 µM
not listed: [6]
inactive: all other assays above

COc1ccc([C@@H]2CC(=O)c3c(O)cc(O[C@@H]4O[C@H](CO[C@@H]5O[C@@H](C)[C@H](O)[C@@H](O)[C@@H]5O)[C@@H](O)[C@H](O)[C@@H]4O)cc3O2)cc1O
inactive: [1] | [2] | [4] | [5]
active: [3] 16.6 µM

O=C(C=Cc1ccc(/C=C/C(=O)Nc2ccc(C3=NCCN3)cc2)cc1)Nc1ccc(C2=NCCN2)cc1
not listed: [3] | [7]
inactive: all other assays above

CN(C)c1ccc(C2Nc3ccc4ccccc4c3C3=C2C(=O)CC(C)(C)C3)cc1Br (stereo not drawn)
inactive: [1] | [2] | [5]
active: [3] 7.43 µM
